Assay [1] is described as follows: qHTS RealTime-Glo MT Cell Viability Assay in HepG2 cells - 8 hour (AID 1224873). Further: nearly all actives have a fitted effect of over 55% in size. The essentials:
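HepG2 cells (600/well) mixed with RealTime-Glo MT reagent, settled 5 h at 37 C/5% CO2 before compound addition. Nonlytic NanoLuc luminescence from viable-cell prosubstrate reduction read repeatedly during 40 h treatment at 37 C.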
On the technique in general: In qHTS, concentration-response curves come from the screen itself.

A short description of assay [2]: qHTS RealTime-Glo MT Cell Viability Assay in HepG2 cells - 32 hour (AID 1224877). Further: nearly all actives have a fitted effect of over 55% in size. Further: potency means the concentration at half of the fitted maximal effect. The essentials: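 Luminescence read-out: viable HepG2 cells reduce a prosubstrate to a NanoLuc substrate, giving a signal proportional to live cell number. Reads taken at 0, 8, 16, 24, 32 and 40 h of compound exposure at 37 C.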
Assay [3] is described as follows: A CellTox Green Cytotoxicity Assay to monitor cytotoxicity in HepG2 cells - 24 hour (AID 1224878). Further: nearly all actives have a fitted effect of over 45% in size. Further: potency means the concentration at half of the fitted maximal effect. A digest of the protocol: (§1)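 Fluorescent DNA-binding dye, 600 HepG2 cells/well, 5 h preincubation then compound in DMSO; same plates read at 0–40 h, 37 C.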
The nature of assay [4]: A CellTox Green Cytotoxicity Assay to monitor cytotoxicity in HepG2 cells - 40 hour (AID 1224879). Further: nearly all actives have a fitted effect of over 40% in size. Further: potency means the concentration at half of the fitted maximal effect. A digest of the protocol: as §1
A short description of assay [5]: A CellTox Green Cytotoxicity Assay to monitor cytotoxicity in HepG2 cells - 0 hour (AID 1224882). Further: nearly all actives have a fitted effect of over 35% in size. Further: potency means the concentration at half of the fitted maximal effect. The essentials: as §1
Assay [6] can be described thus: qHTS RealTime-Glo MT Cell Viability Assay in HEK293 cells - 40 hour (AID 1224874). Further: nearly all actives have a fitted effect of over 50% in size. Further: potency means the concentration at half of the fitted maximal effect. Conditions: RealTime-Glo luminescence; max response: active compounds read low. The essentials:
(§2)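 Measured as luminescence from the same continuously cultured HEK293 wells at successive time points (0, 8, 16, 24, 32, 40 h) after compound addition. Reagent present from seeding; dosing at 5 h; incubation 37 C.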

The nature of assay [7]: A CellTox Green Cytotoxicity Assay to monitor cytotoxicity in HEK293 cells - 24 hour (AID 1224875). Further: nearly all actives have a fitted effect of over 45% in size. Further: potency means the concentration at half of the fitted maximal effect. On activity change: series mostly up to about 77 µM. A digest of the protocol:
(§3)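 Homogeneous no-lysis format: HEK293 cell suspension mixed with CellTox Green reagent, seeded, incubated 5 h at 37 C/5% CO2, then dosed by pintool with compound in DMSO.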

Assay [8] can be described thus: A CellTox Green Cytotoxicity Assay to monitor cytotoxicity in HEK293 cells - 32 hour (AID 1224881). Further: nearly all actives have a fitted effect of over 40% in size. Further: potency means the concentration at half of the fitted maximal effect. The essentials:
as §3

The nature of assay [9]: A CellTox Green Cytotoxicity Assay to monitor cytotoxicity in HepG2 cells - 16 hour (AID 1224876). Further: nearly all actives have a fitted effect of over 45% in size. Further: potency means the concentration at half of the fitted maximal effect. A digest of the protocol:
as §1

Assay [10] in a line: qHTS RealTime-Glo MT Cell Viability Assay in HEK293 cells - 0 hour (AID 1224880). Further: top concentration of the series differs between compounds; nearly all actives have a fitted effect of over 45% in size. The essentials:
as §2

These results are taken from PubChem BioAssay (Tox21).

A number with no mark means an inactive call. Results filed as inconclusive are left out. Active and inactive are the calls of the source. The call rests on the fitted dose curve; in most records, active means well fitted curve in the direction sought with a large enough effect in the repeat runs; inconclusive means weak or mixed curves; inactive means no such curve, though single readings can be large; an effect the other way counts as inactive or inconclusive.
On the % scale 0 is the no-effect control and ±100 the full control effect.

As for `Cc1cccc2c1cc1ccc3cccc4ccc2c1c34`, the Potency result in [1], in assay [2], in assay [3], in assay [4] and in assay [5] was “inactive” throughout.
As for `C/C=C1/C(=O)C[C@H]2[C@@H]3CCC4=CC(=O)CC[C@]4(C)[C@H]3CC[C@]12C`, the figures for the Potency in assay [6] and in assay [4] were 48.8 µM (active) and 43.5 µM (active), respectively. Besides, the Potency result in assay [7], in assay [2], in assay [8] and in assay [5] was “inactive” each time.
As for `Nc1nc2ccccc2n1Cc1ccc(F)cc1`, the Potency result in [1], in assay [9], in assay [2], in assay [8] and in assay [5] was “inactive” throughout. The Potency in assay [4] was 23.9 µM (active).
For `N=C1C=CC(=C(c2ccc(N)cc2)c2ccc(N)cc2)C=C1`, the figures for the Potency in [6] and in assay [2] were 1.95 µM (active) and 24.5 µM (active), respectively. Besides, the Potency result in assay [7], in assay [4], in [10], in assay [8] and in assay [5] was “inactive” throughout.
On to `CCN(CC)CCCC(C)Nc1c2ccc(Cl)cc2nc2ccc(OC)cc12` (stereo not given), for which the Potency in assay [6] was 3.01 µM (active); in [7], 10.7 µM (active); in assay [9], 16.9 µM (active); in assay [2], 6.01 µM (active); in assay [3] it was 9.52 µM (active); in assay [4] it was 6.01 µM (active). For the same molecule, the Potency in [8] was 7.56 µM (active); in assay [5], 21.3 µM (active). For the same molecule, the Potency entry in [10] was “inactive”.
In the case of `COc1cccc2c1C(=O)c1c(O)c3c(c(O)c1C2=O)C[C@@](O)(C(=O)CO)C[C@@H]3O[C@H]1C[C@H](N)[C@H](O[C@@H]2CCCCO2)[C@H](C)O1`, the Potency in assay [6] is 0.19 µM (active); in assay [9] it was 23.9 µM (active); in assay [2], 1.9 µM (active); in [3], 9.52 µM (active); in assay [4], 1.51 µM (active). The Potency result in assay [7], in [10] and in [8] was “inactive” each time.
Consider `O=C(c1ccc(O)cc1O)c1ccc(O)cc1O`, for which the Potency entry in assay [1], in assay [9], in assay [2], in assay [4], in assay [10] and in [8] was “inactive” in each case. For the same molecule, in assay [5], the Potency entry was “inactive”.
With `[O-][n+]1ccccc1SSc1cccc[n+]1[O-]`, the Potency was 1.17 µM (active) in [6]; 4.65 µM (active) in assay [7]; 9.28 µM (active) in assay [9]; 0.165 µM (active) in assay [2]; 1.47 µM (active) in [3]; 0.329 µM (active) in [4]. In addition, the results for the Potency in assay [8] and in assay [5] were 2.93 µM (active) and 11.7 µM (active), respectively. Moreover, the activity change, negative = cytotoxicity in assay [10] is -7.04% [at 15.8 µM].
As for `C[C@@H]1C[C@H]2[C@@H]3CCC4=CC(=O)C=C[C@]4(C)[C@@]3(Cl)[C@@H](O)C[C@]2(C)[C@@]1(OC(=O)c1ccco1)C(=O)CCl`, the max response in assay [6] is -19.5%. For the same molecule, the Potency result in assay [7], in [9], in assay [3], in [4], in [10] and in assay [8] was “inactive” in each case. The Potency result in assay [5] was “inactive”.
With `O=Cc1cc(O)ccc1Br`, the Potency result in assay [1], in [9], in assay [2], in [10] and in assay [5] was “inactive” in each case.
As to `C=CC(=O)OCCn1c(=O)n(CCOC(=O)C=C)c(=O)n(CCOC(=O)C=C)c1=O`, the Potency in assay [6] is 11 µM (active); in [7], 49 µM (active); in assay [9], 49 µM (active); in assay [2] it was 24.5 µM (active); in [3], 49 µM (active); in assay [4], 21.9 µM (active). For the same molecule, in [8], the Potency is 34.7 µM (active). Moreover, the Potency result in assay [10] and in assay [5] was “inactive” in each case.
For `O=C1c2c(O)ccc(Nc3ccc(CCO)cc3)c2C(=O)c2c([N+](=O)[O-])ccc(O)c21`, the max response in [6] was -18.6%. Moreover, the Potency result in [7], in assay [9], in assay [2], in assay [3], in assay [4] and in assay [10] was “inactive” throughout. Also, the Potency entry in [8] and in assay [5] was “inactive” each time.
Turning to `CCCC(=O)OC[C@@H](OC(=O)CCC)[C@@H](OC(=O)CCC)[C@H](Cn1c2nc(=O)[nH]c(=O)c-2nc2cc(C)c(C)cc21)OC(=O)CCC`, the max response in assay [6] is -24.9%. Further, the Potency in [7] was 21.3 µM (active); in [9] it was 19 µM (active); in assay [3], 21.3 µM (active); in [4] it was 21.3 µM (active); in assay [8], 21.3 µM (active); in assay [5], 16.9 µM (active). In addition, in [10], the Potency result was “inactive”.
Take `CN(C/C=C/C#CC(C)(C)C)Cc1cccc2ccccc12`: the Potency entry in assay [1], in [2], in [3], in assay [4], in assay [10] and in assay [5] was “inactive” each time.
With `NNc1nc(-c2ccc([N+](=O)[O-])cc2)cs1`, the Potency in assay [6] is 24.5 µM (active). For the same molecule, the Potency result in assay [7], in [9], in assay [3], in [4], in [10] and in assay [8] was “inactive” throughout. Moreover, in assay [5], the Potency result is “inactive”.
In the case of `O=C1CCCc2c1cc1ccc3cccc4ccc2c1c34`, the Potency in assay [6] was 9.89 µM (active). The Potency result in assay [7], in assay [9], in assay [2], in [3], in assay [4] and in assay [10] was “inactive” throughout. Further, in assay [5], the Potency result is “inactive”.
On to `O=C(Oc1ccccc1)c1ccccc1C(=O)Oc1ccccc1`, for which, in assay [6], the max response is -2.84%. The Potency entry in assay [7], in assay [9], in assay [2], in [3], in assay [4] and in assay [10] was “inactive” in each case. The Potency entry in assay [5] is “inactive”.
Regarding `N=C1N=C(N)c2cc3ccccc3cc21`, the Potency in assay [6] is 32.1 µM (active); in assay [7], 54.9 µM (active); in assay [9], 43.6 µM (active); in [2], 24.5 µM (active); in assay [3], 24.5 µM (active); in assay [4], 24.5 µM (active). In addition, the Potency in [8] is 54.9 µM (active). In addition, the Potency result in assay [10] and in assay [5] was “inactive” throughout.
